According to doi:10.1101/2024.03.05.583629:

Biological target: pT7_6His-AlfaTag-HOXD13 (human, UniProt P35453 263-343)
Assay: PADIT-seq
Settings: dsDNA, one strand shown

Sequence of pT7_6His-AlfaTag-HOXD13 (P35453 263-343): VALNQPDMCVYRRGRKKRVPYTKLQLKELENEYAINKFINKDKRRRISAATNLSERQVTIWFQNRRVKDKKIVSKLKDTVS

Row | Sequence | binding signal
1 | CTCGAGGATATCAAGATCTGGCCTCGGCAATTTAAAAGGAACCTCTAGCTAGCCGACTCACTATAGGGATAATCGCCCTGAGCAAAGACC | 2.32 ± 0.0729 log2FC
2 | CTCGAGGATATCAAGATCTGGCCTCGGCGGCATAAAAGGAACCTCTAGCTAGCCGACTCACTATAGGGATAATCGCCCTGAGCAAAGACC | 0.675 ± 0.0684 log2FC
3 | CTCGAGGATATCAAGATCTGGCCTCGGCGAAGTAAAAGGAACCTCTAGCTAGCCGACTCACTATAGGGATAATCGCCCTGAGCAAAGACC | 0.136 ± 0.0787 log2FC
4 | CTCGAGGATATCAAGATCTGGCCTCGGCTGGTTAAAAGGAACCTCTAGCTAGCCGACTCACTATAGGGATAATCGCCCTGAGCAAAGACC | 1.48 ± 0.0798 log2FC
5 | CTCGAGGATATCAAGATCTGGCCTCGGCGCTGTAAAAGGAACCTCTAGCTAGCCGACTCACTATAGGGATAATCGCCCTGAGCAAAGACC | 2.11 ± 0.0786 log2FC
6 | CTCGAGGATATCAAGATCTGGCCTCGGCGCCATAAAAGGAACCTCTAGCTAGCCGACTCACTATAGGGATAATCGCCCTGAGCAAAGACC | 2.57 ± 0.0659 log2FC
7 | CTCGAGGATATCAAGATCTGGCCTCGGCGTCGTAAAAGGAACCTCTAGCTAGCCGACTCACTATAGGGATAATCGCCCTGAGCAAAGACC | 2.57 ± 0.0709 log2FC
8 | CTCGAGGATATCAAGATCTGGCCTCGGCGTAGTAAAAGGAACCTCTAGCTAGCCGACTCACTATAGGGATAATCGCCCTGAGCAAAGACC | 2.18 ± 0.0733 log2FC
9 | CTCGAGGATATCAAGATCTGGCCTCGGCTTTTTATATGGAACCTCTAGCTAGCCGACTCACTATAGGGATAATCGCCCTGAGCAAAGACC | 3.25 ± 0.0873 log2FC
10 | CTCGAGGATATCAAGATCTGGCCTCGGCATTTTACCGGGAACCTCTAGCTAGCCGACTCACTATAGGGATAATCGCCCTGAGCAAAGACC | 1.17 ± 0.0862 log2FC
11 | CTCGAGGATATCAAGATCTGGCCTCGGCATTTTACCTGGAACCTCTAGCTAGCCGACTCACTATAGGGATAATCGCCCTGAGCAAAGACC | -0.0491 ± 0.129 log2FC
12 | CTCGAGGATATCAAGATCTGGCCTCGGCCTTTTAAATGGAACCTCTAGCTAGCCGACTCACTATAGGGATAATCGCCCTGAGCAAAGACC | 2.36 ± 0.0747 log2FC
